FLuc counter – qHTS profiling assay for firefly luciferase inhibitor/activator using purifed enzyme and Km concentrations of substrates (counterscreen for miR-21 project). purified FLuc, Km substrates, luminescence inhibition. Potency, µM (doses to about 57.5 µM), for inactives: at the highest dose activity change, negative = inhibition, actives largely listed as inhibitors. hit rate 6.9% among 360,000. Luciferin 4-monooxygenase (Photinus pyralis), P08659;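 further: plate controls were vehicle for no effect and reference inhibitor for full effect; nearly all actives have a fitted effect of over 55% in size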
Target sequence (P08659 whole entry, looked up): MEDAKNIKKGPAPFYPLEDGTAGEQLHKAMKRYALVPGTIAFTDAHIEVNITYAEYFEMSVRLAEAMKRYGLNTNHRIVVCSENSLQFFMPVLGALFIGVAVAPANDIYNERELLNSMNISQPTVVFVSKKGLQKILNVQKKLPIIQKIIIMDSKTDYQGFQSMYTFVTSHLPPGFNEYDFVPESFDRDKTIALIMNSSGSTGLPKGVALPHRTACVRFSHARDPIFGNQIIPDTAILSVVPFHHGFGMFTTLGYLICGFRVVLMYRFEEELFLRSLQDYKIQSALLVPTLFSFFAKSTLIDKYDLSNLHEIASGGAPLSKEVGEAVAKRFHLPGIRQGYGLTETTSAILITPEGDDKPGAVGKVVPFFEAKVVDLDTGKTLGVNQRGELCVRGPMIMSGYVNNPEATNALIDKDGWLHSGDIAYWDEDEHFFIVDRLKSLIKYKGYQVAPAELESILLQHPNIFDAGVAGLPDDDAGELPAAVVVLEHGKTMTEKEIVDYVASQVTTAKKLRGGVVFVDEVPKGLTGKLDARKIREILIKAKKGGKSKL
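Purified P. pyralis luciferase, 10 nM final, with Km-level 10 uM D-luciferin and 10 uM ATP in 50 mM Tris acetate pH 7.5, 10 mM Mg acetate, 0.01% Tween-20, 0.05% BSA; 6-point qHTS titration about 60 µM downward; luminescence read.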
Rab9 promoter act – qHTS Assay for Rab9 Promoter Activators; Huh7 Rab9 promoter-luciferase reporter, luminescence, 24 h; Potency, µM (doses to about 9.22 µM), without a hit: top-dose activation, negative = inhibition, usual class: activators; hit rate 2.8% among 320,000; further: % of control where 0% means no effect; nearly all actives have a fitted effect of over 60% in size
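Cells were plated at 1500 per well in reduced-serum medium with 10% FBS and left 2 h. Compound in DMSO was then added for 24 h at 37 °C. Reporter signal was read by luminescence after 10 min with luciferase detection reagent.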
NPC1 promoter act – qHTS Assay for NPC1 Promoter Activators | hit rate 2.4% among 320,000 | Huh7 NPC1 promoter luciferase reporter, 24 h | Potency, µM (doses to about 9.22 µM), inactives show at the top dose activation, actives largely listed as activators; further: % of control where 0% means no effect; nearly all actives have a fitted effect of over 60% in size
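NPC1 promoter–luciferase Huh7 cells; 24 h compound; luminescence.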
SMN2 splice up – qHTS Assay for Enhancers of SMN2 Splice Variant Expression; HEK293 SMN2-luciferase splicing reporter, luminescence, 30-36 h; Potency, µM (doses to about 46.1 µM), without a hit: at the highest dose activity change, positive = activation, hits mostly activators; hit rate 2.8% among 210,000; AID 1458, 2008; further: % of control where 0% means no effect; nearly all actives have a fitted effect of over 55% in size
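HEK293 cells carry an SMN2 minigene-luciferase reporter in which exon 7 inclusion puts luciferase in frame. Cells were seeded at 2000 cells/well, attached for 10-12 hours, then exposed to compounds for 30-36 hours at 37C before ONE-Glo luminescence.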
ELG1 genotoxic – qHTS screen for small molecules that induce genotoxicity in human embryonic kidney (HEK293T) cells expressing luciferase-tagged ELG1 | Potency, µM (doses to about 46 µM), without a hit: at the top dose activity change, positive = activation, hits mostly activators | AID 504466, 2011 | HEK293T ELG1-luciferase reporter, luminescence, 16 h | hit rate 1.3% among 330,000; further: % of control where 0% means no effect; nearly all actives have a fitted effect of over 60% in size
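Genotoxic stress is detected as increased luminescence from luciferase-tagged ELG1 in HEK293T cells, measured with ONE-Glo after a 16 hr treatment at 37 °C.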
ELG1 repair inh – qHTS screen for small molecules that inhibit ELG1-dependent DNA repair in human embryonic kidney (HEK293T) cells expressing luciferase-tagged ELG1; HEK293T ELG1-luciferase reporter, luminescence, 16 h; DNA damage induced by 5-fluorouridine; Potency, µM (highest dose often 46.1 µM), without a hit: at the highest dose activity change, negative = inhibition, actives largely listed as inhibitors; hit rate 2.3% among 330,000; AID 504467, 2011; further: on the % scale 0 is the no-effect control and ±100 the full control effect; nearly all actives have a fitted effect of over 55% in size
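Step one: seed 2,000 cells per well. Step two: pin-transfer compound or DMSO alongside 5-fluorouridine. Step three: incubate 16 hr, 37 °C, 5% CO2. Step four: add ONE-Glo, wait 30 min, read luminescence.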
Active calls of the source: *; [ ] = dose if it differs, or a comment. Compounds with a hit are over-represented: about 9.4% of the library has one in this group of screens. The call rests on the fitted dose curve; in most records, active means well fitted curve in the direction sought with a large enough effect; inconclusive means small, poorly fitted or top-dose-only effect, or another doubt; inactive means no such curve, though single readings can be large; an effect the other way counts as inactive or inconclusive. Potency means the concentration at half of the fitted maximal effect.

For CCCCC[C@H](O)/C=C/[C@@H]1[C@H]2C/C(=C/CCCC(=O)O)C[C@H]2C[C@H]1O the results were SMN2 splice up 3%.
`COCC(C)NC(=O)c1cc2cccc([N+](=O)[O-])c2[nH]1` (stereo not drawn) gave FLuc counter -19%, Rab9 promoter act 18%, NPC1 promoter act 15%, ELG1 genotoxic -5% and ELG1 repair inh -16%.
For O=C(CSc1nc(=O)n(Cc2ccccn2)c2c1CCC2)Nc1ccccc1 the results were FLuc counter 1%.
`Cc1ccc(NCc2nc3ccccc3n2C)cc1C` gave FLuc counter 4.8µM*, Rab9 promoter act 2.8µM*, NPC1 promoter act 3.5µM*, ELG1 genotoxic inconclusive and ELG1 repair inh inconclusive.
CC1=NN(C(N)=S)C(=O)C1N=Nc1cccc([N+](=O)[O-])c1 (stereo not drawn) was read as FLuc counter 12µM*, Rab9 promoter act inconclusive, NPC1 promoter act 3.5µM*, ELG1 genotoxic 2% and ELG1 repair inh inconclusive.
For COc1ccc(-c2c(C)nc3c(-c4ccc(F)cc4)cnn3c2N)cc1 the results were FLuc counter 0.85µM*, Rab9 promoter act 0.45µM*, NPC1 promoter act 0.5µM*, ELG1 genotoxic inconclusive and ELG1 repair inh inconclusive.
`COCC(=O)NNC(=O)c1ccccc1OC` gave FLuc counter -5%, Rab9 promoter act -3%, NPC1 promoter act -2%, SMN2 splice up -9%, ELG1 genotoxic -1% and ELG1 repair inh 6%.
`CCOc1ccc(CNC(=O)Cn2cc3c(n2)-c2c(oc(C(=O)N4CCOCC4)c2C)CC3)cc1` gave FLuc counter -11%.
Screening CCCCC(=O)OCC(=O)c1[nH]c(C)c(C(=O)OCC)c1C returned FLuc counter 1.9µM*, Rab9 promoter act -1%, NPC1 promoter act 0%, SMN2 splice up 27%, ELG1 genotoxic 12% and ELG1 repair inh inconclusive.
`CC(C)(C)c1cnnn1-c1ccc(/C=N/Nc2ccc([N+](=O)[O-])cc2)cc1` gave FLuc counter 4%, Rab9 promoter act inconclusive, NPC1 promoter act -1%, SMN2 splice up -5%, ELG1 genotoxic -5% and ELG1 repair inh inconclusive.
Screening CC(C)Oc1ccc(CNC(=O)c2ccc3nc(C(C)C)oc3c2)cc1 returned FLuc counter 3%.
`COc1ccccc1Nc1nc(-c2sc(NC(=O)CC(C)C)nc2C)cs1` gave FLuc counter inconclusive, Rab9 promoter act -8%, NPC1 promoter act -12%, SMN2 splice up -25%, ELG1 genotoxic -7% and ELG1 repair inh inconclusive.
Screening COc1ccc(C(=O)N2CCN(c3ncnc4c(-c5ccccc5)nsc34)CC2)cc1 returned FLuc counter -1%, Rab9 promoter act -6%, NPC1 promoter act -4%, SMN2 splice up -87%, ELG1 genotoxic -3% and ELG1 repair inh inconclusive.
Screening O=C(NCCc1ccc(Cl)cc1)c1ccc2c(c1)N(Cc1cccc(Cl)c1)C(=O)c1ccccc1S2(=O)=O returned FLuc counter 0%.
COc1ccc(/C=C2\SC(=S)N(CCCC(=O)Nc3ccccc3C(=O)O)C2=O)cc1OC was read as FLuc counter 3%, Rab9 promoter act 3%, NPC1 promoter act 6%, ELG1 genotoxic -1% and ELG1 repair inh -9%.
`CC1CCc2sc(-c3n[nH]c(=S)o3)cc2C1` (stereo not drawn) gave FLuc counter 6.7µM*, Rab9 promoter act inconclusive, NPC1 promoter act inconclusive, SMN2 splice up 10µM*, ELG1 genotoxic inconclusive and ELG1 repair inh inconclusive.
Screening COc1ccc(Nc2nnc(SCC3CCCO3)s2)cc1 (stereo not drawn) returned FLuc counter 19µM*, Rab9 promoter act inconclusive, NPC1 promoter act 28%, SMN2 splice up 28%, ELG1 genotoxic 13% and ELG1 repair inh inconclusive.
Cc1ccc(CNc2nc3ccccc3n2C)cc1 was read as FLuc counter 2.4µM*, Rab9 promoter act 0.5µM*, NPC1 promoter act 0.5µM*, ELG1 genotoxic inconclusive and ELG1 repair inh inconclusive.

Source: PubChem
